Screening data (PubChem BioAssay)
HCMV inh: human cytomegalovirus inhibition. HFF cells, HCMV-luciferase reporter, 72 h; hits give low values. activity change, negative = inhibition, % at 57.5 µM. 410,000 tested, 4.5% active. AID 1259415; in the data active = activity change below about -60%; inconclusive = no clear call, values can overlap the other calls; inactive = above about -39%
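After 16 h attachment at 37C, HFF cells received test compound and HCMV-luciferase (1 PFU/cell); reporter luminescence read 72 h later, data normalized against buffer-only and known inhibitor Salinomycin.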
Giardia FBPA inh: inhibitors of Giardia lamblia fructose-1,6-bisphosphate aldolase; purified Giardia FBPA; AID 2451; 290,000 tested, 0.71% active; A8B2U2; Potency, µM (doses to about 59.6 µM), inactives show top-dose activity, negative = inhibition, most hits filed as inhibitors; also: potency is read from the fitted curve at half-maximal effect; nearly all actives have a fitted effect of over 55% in size
Target sequence (A8B2U2 whole entry, looked up): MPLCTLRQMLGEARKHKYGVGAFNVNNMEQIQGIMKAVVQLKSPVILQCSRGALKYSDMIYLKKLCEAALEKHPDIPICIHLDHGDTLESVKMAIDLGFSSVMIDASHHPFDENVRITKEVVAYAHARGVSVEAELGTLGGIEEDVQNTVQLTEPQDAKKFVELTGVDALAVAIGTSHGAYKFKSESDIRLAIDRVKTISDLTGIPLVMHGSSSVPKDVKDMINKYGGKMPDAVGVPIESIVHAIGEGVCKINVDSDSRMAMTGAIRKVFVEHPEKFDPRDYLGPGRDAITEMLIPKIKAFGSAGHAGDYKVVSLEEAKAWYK
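Giardia FBPA (40 nM reagent) was preincubated 10 min at RT with compound (up to 57.5 uM final), then substrate plus GAPDH/TPI/NAD/arsenate coupling system with diaphorase/resazurin was added; resorufin fluorescence (525/598 nm) was read after 20 min.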
RE007 growth inh: less growth of the S. pombe RE007 Vpr strain; S. pombe RE007 Vpr strain, BacTiter-Glo ATP luminescence, 24 h; 360,000 tested, 0.21% active; Potency, µM (series often up to 92.2 µM), for inactives: at the highest dose activity change, negative = less growth, actives largely listed as inhibitors; active = well fitted falling curve with a large enough effect; inconclusive = small, poorly fitted or top-dose-only effect; inactive = no such curve, though single readings can be large or run the other way; also: potency is read from the fitted curve at half-maximal effect; nearly all actives have a fitted effect of over 50% in size
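Fission yeast strain RE007, carrying one chromosomally integrated HIV-1 vpr copy, was seeded at OD 0.01 in PMG+AL medium with 23 nL pinned compound. After 24 h at 30 °C and 99% humidity, viability was read by BacTiter-Glo luminescence.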
Tb PYK inh: blocks Trypanosoma brucei pyruvate kinase; Q57TT1; TbPYK enzyme, Kinase-Glo Plus ATP luminescence, 45 min; Potency, µM (doses to about 76.8 µM), for inactives: at the top dose activity, negative = inhibition, usual class: inhibitors; 410,000 tested, 0.12% active; AID 624173; also: potency is read from the fitted curve at half-maximal effect; nearly all actives have a fitted effect of over 50% in size
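Enzyme and substrate buffer are dispensed first and compound is pin-transferred. ADP at 130 uM final then starts the reaction, which runs 45 min at room temperature. Detection reagent is added for 10 min before luminescence is imaged.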
FMDV antiviral: foot and mouth disease virus antiviral activity; Potency, µM (doses to about 57.9 µM), without a hit: at the top dose activity change, negative = inhibition, usual class: inhibitors; AID 1159524; FMDV antiviral cell-based qHTS; 410,000 tested, 1.2% active; calls by dose curve; tested in HEK293T cells; also: read-out not given here; potency is read from the fitted curve at half-maximal effect; nearly all actives have a fitted effect of over 45% in size
Sm TGR block: S. mansoni TGR enzyme inhibition. Potency, µM (highest dose often 114 µM), inactives show at the highest dose activity change, negative = inhibition, usual class: inhibitors. 360,000 tested, 3% active. Q962Y6. AID 485364. purified TGR, DTNB reduction, TNB absorbance 405 nm; also: potency is read from the fitted curve at half-maximal effect; nearly all actives have a fitted effect of over 60% in size
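Kinetic colorimetric format: TGR-catalysed, NADPH-driven DTNB reduction monitored via TNB absorbance. Enzyme dispensed at 20 nM; compound exposure 15 min at room temperature before reaction start.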
Starred values were filed as active, the others as inactive; ? = inconclusive; nt = no result given; [ ] = another dose, or the depositor's remark. Hits are enriched below; roughly 7.7% of the tested compounds scored in any of these assays. Unless noted, calls follow the shape of the dose curve; as a rule, active = well fitted curve in the direction sought with a large enough effect; inconclusive = small, poorly fitted or top-dose-only effect, or another doubt; inactive = no such curve, though single readings can be large; an effect the other way counts as inactive or inconclusive. % is scaled to controls: 0 for no effect and ±100 for the full control effect.

SMILES	HCMV inh	Giardia FBPA inh	RE007 growth inh	Tb PYK inh	FMDV antiviral	Sm TGR block
COc1cccc(-c2oc3ccc(C)cc3c(=O)c2O)c1	27	nt	nt	0%	23%	-12%
CCCN(CCC)CCNC(=O)C1CCN(c2nc3ccc(CC)cc3s2)CC1	-98*	nt	nt	2%	-2%	-1%
O=C(Nc1ccccc1)N(Cc1cccc(Cl)c1)c1ccccn1	-8	nt	nt	1%	0%	0%
O=C(CN1CCN(Cc2ccccc2)CC1)N/N=C/c1ccco1	68	-13%	-13%	1%	-19%	-25%
O=C(CSc1nnnn1C1CC1)N1CCN(Cc2ccccc2F)CC1	-69*	nt	6%	-10%	-12%	-2%
Cc1cc(C2=NNC(=NC3CC3)SC2)c(C)n1-c1ccccc1F	-97*	-5%	0%	?	0.01µM*	-1%
CN(C)c1ccc(C(=O)NN2C(=O)c3ccccc3C2=O)cc1	-1	8%	16%	-11%	40%	5%
NC(=O)C1=CC2C3C=CC2(O)C(=O)OC3O1 (stereo unspecified)	-97*	nt	-5%	3%	?	nt
CCc1ccccc1NC(=S)/N=C(\N)Nc1nc(C)c2cc(C)ccc2n1	?	0%	8%	2%	-9%	-2%
CCCCC[C@]12Cc3ccccc3C(O1)C1=C(CC(C)(C)CC1=O)O2	nt	6%[12.9 µM]	nt	nt	nt	-10%[22.9 µM]
CC(=O)Nc1ccc(NC(=O)CCS(=O)(=O)c2ccc3c(c2)oc(=O)n3C)cc1	-13	nt	-4%	2%	-4%	?
CCOC(=O)c1cccc(NC(=O)CCS(=O)(=O)c2ccc3c(c2)CC(=O)N3C)c1	-3	nt	nt	0%	2%	-11%
CCCc1c(O)nc(SC2CC(=O)N(c3ccc(C)c(Cl)c3)C2=O)[nH]c1=O (stereo unspecified)	17	nt	?	1%	-19%	nt
Cc1ccccc1OCCn1cc(/C(N)=N/O)c2ccccc21	-14	-5%	0%	-1%	28µM*	-5%
CCC(=O)N/N=C/c1ccc(OS(=O)(=O)c2ccccc2)cc1	104	-4%	-2%	-2%	-4%	-19%
CC(C)CNC(=O)c1c(N)n(Cc2ccco2)c2nc3ccccc3nc12	16	-12%	-22%	-4%	0%	32µM*
COc1cccc(CNC(=O)c2c(OC)cc(=O)n3c2CCN(C(=O)c2ccc(C)cc2C)CC3)c1	nt	nt	nt	nt	2%	nt
C=CCC[C@H](Cc1ccc(F)cc1)C(=O)O[C@H](CNC(=O)[C@@H](CC=C)CC(=O)N(CCO)Cc1ccccc1)c1ccccc1	4	nt	6%	4%	40µM*	nt
CCOC(=O)CSc1ccc2nnc(CCNS(=O)(=O)c3ccccc3)n2n1	-28	7%	2%	-2%	-2%	2%
COc1cccc(C2CC(=O)Nc3c2c(=O)nc2c(C)cccn32)c1 (stereo unspecified)	-20	nt	nt	2%	-15%	0%
CNc1cc(OC)c(C(=O)N[C@H]2CCN(Cc3ccccc3)[C@H]2C)cc1Cl	nt	nt	nt	nt	-17%	nt
Cc1ccc(C)c(S(=O)(=O)N2CCCOC2CNC(=O)C(=O)NCCC2=CCCCC2)c1 (stereo unspecified)	-67*	0%	-5%	-9%	?	-1%
CC12CCC(C(=O)N(CCCN3CCN(Cc4ccccc4)CC3)C1=O)C2(C)C (stereo unspecified)	-90*	-18%	-4%	-7%	-21%	-3%[57.1 µM]
O=C(Nc1ccccc1C(F)(F)F)c1ccccn1	-22	-21%	-19%	4%	49%	-2%
O=C(Cn1c(=O)nc(-c2ccccc2)c2cc(Cl)ccc21)N1CCN(c2ccc(F)cc2)CC1	?	nt	nt	-3%	6%	0%
SMILES	HCMV inh	Giardia FBPA inh	RE007 growth inh	Tb PYK inh	FMDV antiviral	Sm TGR block
Cc1ccccc1Nc1cc(C(=O)NC2CCCCC2)c2ccccc2n1	-9	nt	nt	2%	7%	5%
COc1ccc(Cn2c(N)c(C(=O)NCc3ccco3)c3nc4ccccc4nc32)cc1OC	10	-29%	-12%	-12%	?	35µM*
OCCCc1nc2n(n1)C(c1cccc(Cl)c1)C=C(c1ccccc1)N2 (stereo unspecified)	-12	nt	nt	1%	-17%	-14%
O=C(O)CSc1nc2c(c(C(F)(F)F)n1)CCc1ccccc1-2	-22	24%	-8%	-3%	-9%	5%
CCOc1cc(C(=O)NCc2ccc3c(c2)CCN3C(=O)c2ccc(F)cc2)cc(OCC)c1OCC	-5	nt	nt	4%	-19%	-8%
O=c1n(Cc2ccc(F)cc2Cl)c2ccccc2c2nc(-c3ccccc3)nn12	-16	nt	nt	3%	7%	-4%
CC(=O)Nc1ccc(-n2cc(-c3ccccc3)[nH]c2=S)cc1	32	0%	5%	3.2µM*	10%	-10%
CCOc1ccc(C(=O)CC(C(=O)O)N2CCCCC2)cc1 (stereo unspecified)	nt	nt	-10%	-24%	?	6.3µM*
CCC1CN(CC(=O)NCc2cc(C)n(C)n2)Cc2cc(OC)ccc2O1 (stereo unspecified)	nt	nt	nt	nt	12%	nt
COc1cc(C(=O)NC2(C(F)(F)F)C(=O)NC(C)=C2C#N)cc(OC)c1OC (stereo unspecified)	9	nt	nt	-9%	-10%	11%
COC(=O)C(NC(=O)c1ccc(F)cc1)(Nc1ncc(S(=O)(=O)c2ccc([N+](=O)[O-])cc2)s1)C(F)(F)F (stereo unspecified)	-1	-6%	1%	0%	13µM*	2%
CCCCC(=O)Nc1nnc(S(=O)(=O)N(C)Cc2ccccc2)s1	30	nt	nt	-7%	-2%	-34%
CC[C@@]1(O)C(=O)OCc2c1cc1n(c2=O)Cc2cc3c(N)cccc3nc2-1	-99*	?	3%	4%	?	?
O=C(N/N=C1/C[C@@H](O)[C@@H](O)[C@@H]2[C@@H]3C(=O)N(C4CCCCC4)C(=O)[C@H]3CC[C@@H]12)OCc1ccccc1	nt	2%[12.9 µM]	nt	nt	nt	nt
Nc1nc2c(ncn2C2OC(COC(=O)c3ccccc3)C(OC(=O)c3ccccc3)C2OC(=O)c2ccccc2)c(=O)[nH]1 (stereo unspecified)	nt	-6%	nt	nt	?	nt
O=C(/C=C/c1ccc(S(=O)(=O)N2CCOCC2)cc1)N1CCN(c2ccc(F)cc2)CC1	-63*	0%	3%	-5%	?	?
CCOC(=O)c1c(NC(=O)CCCOc2ccc(C(C)(C)C)cc2)sc2c1CCC2	4	nt	nt	4%	-5%	1%
COc1ccc(N(CC(=O)Nc2cccc(Cl)c2)S(=O)(=O)c2c(C)[nH]c(=O)[nH]c2=O)cc1	14	nt	nt	6%	-18%	-1%
CCn1c2c(c3cc(Br)ccc31)CCC/C2=N\O	-107*	-7%	?	8%	-26%	9%
O=C(Nc1ccon1)c1ccc(N2CCCCC2)c([N+](=O)[O-])c1	2	-2%	8%	1%	-3%	-5%
